# Measurements reported in the supplement of paper PMC6555819.
# How the values were obtained:
# Assay in all cases: PBM binding z-score (relative to random genomic background probes); higher = stronger binding; sequences stand for … in GC…GCGATTGACAGCGTAGAATGAAGG
# [1] = test system: FXR:RXRa (NR concentration 270 nM, RXRa partner concentration 90 nM)
# Outline: (§1)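 The probes on custom Agilent 4×180K protein-binding microarrays were double-stranded, with 34-nt variable regions bearing direct-repeat seeds, single-nucleotide variants, half-site ablations and random human genomic background sequences. Incubation lasted 1 h with ligand-free nuclear receptor dimers in PBS pH 7.4, 2% milk, 0.02% Triton X-100, 1 mM DTT, 0.2 mg/mL BSA and 0.4 mg/ml salmon testes DNA. Antibodies against each partner (one per run) detected bound dimers, and fluorescence scans were regression-normalized. Binding z-scores take the random background probes as reference.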
# [2] = test system: LXRa:RXRa (NR concentration 270 nM, RXRa partner concentration 90 nM)
# Outline: as §1
# [3] = test system: LXRa homodimer (NR concentration 270 nM)
# Outline: as §1
# [4] = test system: LXRb:RXRa (NR concentration 270 nM, RXRa partner concentration 90 nM)
# Outline: as §1
# [5] = test system: LXRb homodimer (NR concentration 270 nM)
# Outline: as §1
# [6] = test system: PPARa:RXRa (NR concentration 270 nM, RXRa partner concentration 90 nM)
# Outline: as §1
# [7] = test system: PPARg:RXRa (NR concentration 180 nM, RXRa partner concentration 90 nM)
# Outline: as §1
# [8] = test system: PPARg:RXRa 270nM:90nM, anti-RXR (NR concentration 270 nM, RXRa partner concentration 90 nM)
# Outline: as §1
# [9] = test system: PPARg:RXRa 30nM:10nM, anti-RXR (NR concentration 30 nM, RXRa partner concentration 10 nM)
# Outline: as §1
# [10] = test system: PPARg:RXRa 90nM:30nM, anti-RXR (NR concentration 90 nM, RXRa partner concentration 30 nM)
# Outline: as §1
# [11] = test system: PPARg:RXRa DBDmut IVT, anti-RXR (DBD mutation: RXRa K156A/R161A, NR concentration 270 nM, RXRa partner concentration 90 nM)
# Outline: as §1
# [12] = test system: PPARg:RXRa IVT, anti-PPARg (NR concentration 270 nM, RXRa partner concentration 90 nM)
# Outline: as §1
# [13] = test system: PPARg DBDmut:RXRa IVT, anti-PPARg (DBD mutation: PPARg1 K132A/R137A, NR concentration 270 nM, RXRa partner concentration 90 nM)
# Outline: as §1
# [14] = test system: PPARg DBDmut IVT, anti-PPARg (DBD mutation: PPARg1 K132A/R137A, NR concentration 270 nM)
# Outline: as §1
# [15] = test system: PPARg homodimer (NR concentration 180 nM)
# Outline: as §1
# [16] = test system: PXR:RXRa (NR concentration 270 nM, RXRa partner concentration 90 nM)
# Outline: as §1
# [17] = test system: PXR homodimer (NR concentration 270 nM)
# Outline: as §1
# [18] = test system: RARa:RXR (NR concentration 270 nM, RXRa partner concentration 90 nM)
# Outline: as §1
# [19] = test system: RARa homodimer (NR concentration 270 nM)
# Outline: as §1
# [20] = test system: RARb:RXRa (NR concentration 270 nM, RXRa partner concentration 90 nM)
# Outline: as §1
Sequence,PBM binding z-score [1],PBM binding z-score [2],PBM binding z-score [3],PBM binding z-score [4],PBM binding z-score [5],PBM binding z-score [6],PBM binding z-score [7],PBM binding z-score [8],PBM binding z-score [9],PBM binding z-score [10],PBM binding z-score [11],PBM binding z-score [12],PBM binding z-score [13],PBM binding z-score [14],PBM binding z-score [15],PBM binding z-score [16],PBM binding z-score [17],PBM binding z-score [18],PBM binding z-score [19],PBM binding z-score [20]
CCTACTGGGCCATTCAGAGGTCGTTGATCATATG,0.36,0.813,0.735,0.964,-0.712,1.97,0.916,1.26,-0.074,0.672,4.62,3.78,-0.302,0.289,0.217,1.55,0.112,1.27,-0.226,1.11
ATCGAAAGGTCGACGAGGTCAGTATACACCGTTT,5.54,5.03,1.52,4.61,0.78,5.04,3.64,4.13,1.28,2.65,1.29,2.59,1.42,0.928,2.73,5.77,9.23,5.2,1.54,4.56
CGTCCAAGGTCATAGGAGGTCAGTGAAGACAGAT,7.58,7.44,4.4,5.99,1.01,5.84,5.77,5.68,2.12,4.17,3.11,4.48,0.77,-0.116,3.31,6.64,4.38,5.77,1.77,5.4
CAAACTAGGTCAAGAGGTCAACGTCCGCTTCCCG,6.68,6.31,5.46,5.27,1.55,6.6,9.74,8.42,7.54,8.92,8.45,8.58,3.13,2.14,8.6,6.18,1.76,7.72,4.74,5.47
TATACAGGTTCAAAGGCCAGAGTACGAATGTCGA,3.17,4.13,2.06,2.27,1.19,3.41,2.89,3.54,1.9,2.88,0.255,1.44,0.672,0.97,1.53,2.53,1.35,2.91,1.41,2.2
CCGACTGGGGCAAGGTTACCATAACGCACAGCCA,0.287,0.668,-0.166,0.835,-1.25,2.12,2.78,3.43,1.23,2.86,3.29,3.67,-0.449,-0.891,0.674,0.267,-0.266,0.99,0.394,1.75
ACAATGAGGTTACCAAAGATCAGGGAAACGCTTG,1.97,6.4,0.286,3.25,0.572,3.26,2.36,2.11,0.698,1.61,2.64,2.42,0.961,1.48,0.966,1.52,0.0541,2.2,0.0916,2.32
GCTCAGAGGACAAGGTCAGAGCTTTGTCCGTAGA,1.98,1.73,-0.421,1.27,-0.977,2.37,0.282,0.936,-0.588,0.0916,0.92,0.924,-1.05,-1.28,0.348,1.74,-0.21,2.17,-0.133,3.78
CCTGCTAGGTCATAGTCAGCTAATCTACAGTATG,3.02,2.11,0.646,1.7,0.153,3.12,1.77,2.14,0.394,1.32,3.96,3.31,0.51,0.574,1.15,1.16,-0.0222,1.73,0.243,3.54
TCTATTAGTTGAAGCGCAACCGACGAGTCCGTTT,0.428,0.488,-0.0421,0.375,0.082,0.55,-0.192,1.85,3.58,2.67,2.22,0.202,0.484,1.23,0.5,0.326,0.219,0.126,0.262,0.271
TCTCGGAGGACACGAAAGGTCAGACCTCGACATC,3.09,3.69,3.12,3.51,-0.0358,3.57,1.38,2.68,2.63,2.67,1.73,1.54,0.0109,-0.512,2.48,4.1,0.547,4.15,1.09,4.28
